According to PubChem BioAssay (NCATS):
Results filed as inconclusive are left out. Values without a mark were called inactive. Activity calls are given as the source filed them. Calls follow the shape of the dose curve; as a rule, active = well fitted inhibition curve with a large enough effect; inconclusive = small, poorly fitted or top-dose-only effect; inactive = no such curve, though single readings can be large or run the other way.

Tested on: Zika virus NS2B-NS3 protease (linked construct)
Experiment: Primary screen NINDS Rhodamine qHTS for Zika virus inhibitors (AID 1347160); also: nearly all actives have a fitted effect of over 55% in size
Conditions: purified NS2B-NS3 protease, Rhodamine110 substrate fluorescence; series mostly up to 57.1 µM; activity change, negative = inhibition: at the top concentration
Method in brief: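 Aprotinin served as in-plate control. Conditions: 25 nM linked NS2B-NS3, pH 8.0 Tris buffer, titrated compounds, 15 min preincubation and 15 min reaction with 1.5 microM Rhod110 substrate at room temperature.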
% is scaled to controls: 0 for no effect and ±100 for the full control effect; potency is read from the fitted curve at half-maximal effect.

SMILES	activity change, negative = inhibition [%]	Potency
COc1ccc(Cc2ccc(NC(N)=O)cc2)cc1-c1cccc(Cl)c1	-4.87	
O=C(Nc1ccccc1-c1cn2c(CN3CCNCC3)csc2n1)c1cnc2ccccc2n1	428	
Cc1cccc(Nc2nc(-c3ccncc3)cs2)c1	32.8	
COc1ccc(C2CC(c3ccccc3)=NN2c2ccc(S(N)(=O)=O)cc2)cc1 (centres undefined)	5.87	
CC1(C)CCC(CN2CCN(c3ccc(C(=O)NS(=O)(=O)c4ccc(NCC5CCOCC5)c([N+](=O)[O-])c4)c(Oc4cnc5[nH]ccc5c4)c3)CC2)=C(c2ccc(Cl)cc2)C1		3.98 µM (active)
CN1CCN(CCOc2cc(OC3CCOCC3)c3c(Nc4c(Cl)ccc5c4OCO5)ncnc3c2)CC1	-15.1	
CC(C)(C)OC(=O)N[C@H]1CCCCCC=C[C@@H]2C[C@@]2(C(=O)NS(=O)(=O)C2CC2)NC(=O)[C@@H]2C[C@@H](OC(=O)N3Cc4cccc(F)c4C3)CN2C1=O	-14.1	
CCN1CCC[C@H]1CNC(=O)c1cc(S(N)(=O)=O)ccc1OC	23.9	
CC(C)n1nc(-c2ccc3oc(N)nc3c2)c2c(N)ncnc21	-13.8	
COc1ccc2c(Oc3ccc(NC(=O)c4c(C)n(CC(C)(C)O)n(-c5ccccc5)c4=O)nc3)ccnc2c1	113	
COCCOC(=O)C1=C(C)NC2=C(C(=O)CC(c3ccccc3OC)C2)C1c1cccc(O)c1 (centres undefined)	-4.78	
COCCOc1nc(-c2ccc(Cl)c(Cl)c2)n(-c2ccc(NC(=O)CCl)cc2)n1	33.9	
O=c1cc(-c2ccccc2)oc2cc(O)c(O)c(O)c12		17.5 µM (active)
COc1cc(N2CCC(N3CCN(C)CC3)CC2)ccc1Nc1ncc(Cl)c(Nc2ccccc2S(=O)(=O)C(C)C)n1	204	
